Among the data in PubChem BioAssay (EPA / NIEHS) are AC50 and outcome values, retold here.

Read-out in assay [1]: Interleukin-1 alpha (IL1a), IL1A (gene 3552)
Kind of assay: BSK_KF3CT_IL1a: BioMAP Diversity Plus: KF3CT Assay for Interleukin-1 alpha (IL1a) Biomarker Activity (AID 2283070). The note with it: primary human keratinocytes with fibroblasts; actives raise or lower the signal. In outline: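 Chemicals were dosed onto co-cultured human keratinocytes and foreskin fibroblasts, IL-1a was quantified by ELISA at 24 h, and activity was fitted in both directions relative to DMSO controls.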

Read-out in assay [2]: TIMP metallopeptidase inhibitor 2 (TIMP2), TIMP2 (gene 7077)
The experiment in a line: BSK_KF3CT_TIMP2: BioMAP Diversity Plus: KF3CT Assay for TIMP metallopeptidase inhibitor 2 (TIMP2) Biomarker Activity (AID 2283071). The note with it: primary human keratinocytes with fibroblasts; actives raise or lower the signal. In outline: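 Cells: human keratinocytes co-cultured with foreskin fibroblasts. Treat with chemical, 24 h. Measure TIMP-2 by ELISA; fit curves bidirectionally vs DMSO baseline.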

Read-out in assay [3]: C-C motif chemokine 2 (Homo sapiens) (UniProt P13500)
Kind of assay: BSK_KF3CT_MCP1: BioMAP Diversity Plus: KF3CT Assay for Monocyte Chemoattractant Protein 1 (MCP1/CCL2) Biomarker Activity (AID 2283073). The note with it: primary human keratinocytes with fibroblasts; actives raise or lower the signal. In outline: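 Keratinocytes and foreskin fibroblasts were co-cultured, dosed with chemical, and sampled 24 h later. MCP-1 was quantified by ELISA, and the endpoint was analyzed with bidirectional fitting using DMSO as negative control.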

Read-out in assay [4]: Matrix Metallopeptidase 9 (MMP9), MMP9 (gene 4318)
The experiment in a line: BSK_KF3CT_MMP9: BioMAP Diversity Plus: KF3CT Assay for Matrix Metallopeptidase 9 (MMP9) Biomarker Activity (AID 2283074).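 On AC50: MMP9 protein level quantified by ELISA in the co-culture.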 Conditions: primary human keratinocytes with fibroblasts; actives raise or lower the signal. In outline: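 Human keratinocyte/foreskin fibroblast co-culture; compound added; 24 h; MMP-9 by ELISA; bidirectional fit vs DMSO baseline.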

Read-out in assay [5]: urokinase plasminogen activator (uPA), PLAU (gene 5328)
The experiment in a line: BSK_KF3CT_uPA: BioMAP Diversity Plus: KF3CT Assay for urokinase plasminogen activator (uPA) Biomarker Activity (AID 2283075). The note with it: primary human keratinocytes with fibroblasts; actives raise or lower the signal. The procedure, abridged: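 ELISA readout of uPA, analyzed for signal gain or loss relative to DMSO, from a human primary keratinocyte–foreskin fibroblast co-culture measured 24 h after chemical treatment.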

Read-out in assay [6]: E-selectin (Homo sapiens) (UniProt P16581)
Kind of assay: BSK_LPS_Eselectin: BioMAP Diversity Plus: LPS Assay for Eselectin Biomarker Activity (AID 2283077). Conditions: primary human HUVEC with PBMC; actives raise or lower the signal. The procedure, abridged: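 Signal of E-selectin, detected by ELISA, served as the endpoint; cells were umbilical vein endothelium with PBMC, read 24 h after treatment. DMSO defined baseline, and both increases and decreases were fitted.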

Read-out in assay [7]: Interleukin-8 (IL8), CXCL8 (gene 3576)
Kind of assay: BSK_LPS_IL8: BioMAP Diversity Plus: LPS Assay for Interleukin-8 (IL8) Biomarker Activity (AID 2283078). Conditions: primary human HUVEC with PBMC; actives raise or lower the signal. In outline:
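Endothelial cells and PBMC from human donors are co-cultured, treated with chemicals and LPS, then assayed for IL-8 by ELISA after 24 h. Parallel SRB staining (0.1% SRB after 10% TCA fixation, 560 nm) flags cytotoxicity.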

Assay [8] is described as follows: BSK_LPS_SRB: Viability Assessment in the BioMAP Diversity Plus: LPS Assay (AID 2283079).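 Further: total protein by sulforhodamine B absorbance as a cytotoxicity measure; measured one day after compound addition; fitted in both directions against DMSO so loss or gain of signal counts.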 Conditions: primary human HUVEC with PBMC. In outline:
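Overt cytotoxicity was gauged by sulforhodamine B total-protein staining in a primary human vascular endothelial and mononuclear cell co-culture 24 h post-dosing. Activity was fitted in both directions relative to DMSO.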

Read-out in assay [9]: Interleukin-1 alpha (IL1a), IL1A (gene 3552)
The experiment in a line: BSK_LPS_IL1a: BioMAP Diversity Plus: LPS Assay for Interleukin-1 alpha (IL1a) Biomarker Activity (AID 2283080). Conditions: primary human HUVEC with PBMC; actives raise or lower the signal. In outline:
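Measured: IL-1 alpha via ELISA at 24 h in LPS-activated human umbilical vein endothelium–PBMC co-culture. Baseline: DMSO, bidirectional fitting.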

Read-out in assay [10]: Monocyte Chemoattractant Protein-1 (MCP1), CCL2 (gene 6347)
The experiment in a line: BSK_LPS_MCP1: BioMAP Diversity Plus: LPS Assay for Monocyte Chemoattractant Protein-1 (MCP1) Biomarker Activity (AID 2283081).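 On AC50: secreted MCP-1 protein quantified by ELISA in culture supernatant.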 Conditions: primary human HUVEC with PBMC; actives raise or lower the signal. In outline:
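LPS-stimulated HUVEC/PBMC co-culture; chemical, 24 h; MCP-1 by ELISA; bidirectional fit vs DMSO; cytotoxicity via SRB (0.1% stain, 10% TCA fix, 560 nm) in parallel wells.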

Read-out in assay [11]: Tumor necrosis factor (Homo sapiens) (UniProt P01375)
The experiment in a line: BSK_LPS_TNFa: BioMAP Diversity Plus: LPS Assay for Tumour Necrosis Factor alpha (TNFa) Biomarker Activity (AID 2283085). The note with it: primary human HUVEC with PBMC; actives raise or lower the signal. In outline:
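Read-out is ELISA of TNFa in primary human endothelial cell–PBMC co-cultures at 24 h after compound. Activity in either direction was fitted against DMSO.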

Read-out in another assay: CD38, CD38 (gene 952)
Kind of assay: BSK_SAg_CD38: BioMAP Diversity Plus: SAg Assay for CD38 Biomarker Activity (AID 2283087). The note with it: primary human HUVEC with PBMC; actives raise or lower the signal. The procedure, abridged: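 Human HUVEC plus PBMC co-culture stimulated with superantigen; CD38 measured by ELISA 24 h after chemical dosing. Fluorescence read-out, bidirectional fit against DMSO; cytotoxicity tracked in parallel by SRB and Alamar Blue.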

Read-out in another assay: CD40, CD40 (gene 958)
The experiment in a line: BSK_SAg_CD40: BioMAP Diversity Plus: SAg Assay for CD40 Biomarker Activity (AID 2283088). The note with it: primary human HUVEC with PBMC; actives raise or lower the signal. In outline:
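Fluorescence ELISA read-out of CD40 from umbilical vein endothelium plus peripheral blood mononuclear cells, sampled 24 h after dosing. Values come from bidirectional curve fitting with DMSO as baseline.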

Read-out in another assay: CD69, CD69 (gene 969)
The experiment in a line: BSK_SAg_CD69: BioMAP Diversity Plus: SAg Assay for CD69 Biomarker Activity (AID 2283089).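 On AC50: cell surface CD69 protein quantified by ELISA with fluorescence detection.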 The note with it: primary human HUVEC with PBMC; actives raise or lower the signal. In outline:
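Primary human vascular co-culture (umbilical vein endothelium with peripheral blood mononuclear cells) exposed to test chemical for 24 h. CD69 levels quantified by fluorescence ELISA; DMSO served as negative control for bidirectional fitting.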

Read-out in assay [12]: Transforming growth factor beta 1 (TGFb1), TGFB1 (gene 7040)
The experiment in a line: BSK_KF3CT_TGFb1: BioMAP Diversity Plus: KF3CT Assay for Transforming growth factor beta 1 (TGFb1) Biomarker Activity (AID 2283072). The note with it: primary human keratinocytes with fibroblasts; actives raise or lower the signal. In outline: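 Primary human skin cells (keratinocytes, foreskin fibroblasts) were co-cultured, exposed to test chemical and sampled at 24 h. TGF-b1 levels were measured by ELISA and fitted bidirectionally relative to DMSO.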

Read-out in assay [13]: Macrophage colony-stimulating factor (MCSF), CSF1 (gene 1435)
The experiment in a line: BSK_LPS_MCSF: BioMAP Diversity Plus: LPS Assay for Macrophage colony-stimulating factor (MCSF) Biomarker Activity (AID 2283083). Conditions: primary human HUVEC with PBMC; actives raise or lower the signal. In outline:
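Compound is added to a human vascular primary co-culture of umbilical vein endothelium and blood mononuclear cells. After 24 h, M-CSF is quantified by ELISA. Signal changes are fitted in both directions against DMSO.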

Read-out in assay [14]: Vascular cell adhesion molecule 1 (VCAM1), VCAM1 (gene 7412)
The experiment in a line: BSK_LPS_VCAM1: BioMAP Diversity Plus: LPS Assay for Vascular cell adhesion molecule 1 (VCAM1) Biomarker Activity (AID 2283086). The note with it: primary human HUVEC with PBMC; actives raise or lower the signal. The procedure, abridged: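 HUVEC + PBMC co-culture, LPS system; compound 24 h; VCAM-1 by ELISA; bidirectional fit vs DMSO control; parallel SRB (0.1%, TCA-fixed, 560 nm) for cytotoxicity.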

Read-out in assay [15]: Tissue Factor, F3 (gene 2152)
The experiment in a line: BSK_LPS_TissueFactor: BioMAP Diversity Plus: LPS Assay for Tissue Factor Biomarker Activity (AID 2283084). The note with it: primary human HUVEC with PBMC; actives raise or lower the signal. The procedure, abridged: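 In this co-culture system of umbilical vein endothelium with PBMC, stimulated with LPS, cell-surface CD142 is detected by ELISA at 24 h. Endpoint values derive from bidirectional fitting, DMSO serving as baseline.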

More than one record can exist for a structure, and the calls need not agree. Active and inactive are the calls of the source. How the source made its calls: active means hit-call score of the fitted dose curve at least 0.9, where 1 is the maximum; inactive means score below 0.9.

Sequence of E-selectin (Homo sapiens) (P16581 whole entry, looked up): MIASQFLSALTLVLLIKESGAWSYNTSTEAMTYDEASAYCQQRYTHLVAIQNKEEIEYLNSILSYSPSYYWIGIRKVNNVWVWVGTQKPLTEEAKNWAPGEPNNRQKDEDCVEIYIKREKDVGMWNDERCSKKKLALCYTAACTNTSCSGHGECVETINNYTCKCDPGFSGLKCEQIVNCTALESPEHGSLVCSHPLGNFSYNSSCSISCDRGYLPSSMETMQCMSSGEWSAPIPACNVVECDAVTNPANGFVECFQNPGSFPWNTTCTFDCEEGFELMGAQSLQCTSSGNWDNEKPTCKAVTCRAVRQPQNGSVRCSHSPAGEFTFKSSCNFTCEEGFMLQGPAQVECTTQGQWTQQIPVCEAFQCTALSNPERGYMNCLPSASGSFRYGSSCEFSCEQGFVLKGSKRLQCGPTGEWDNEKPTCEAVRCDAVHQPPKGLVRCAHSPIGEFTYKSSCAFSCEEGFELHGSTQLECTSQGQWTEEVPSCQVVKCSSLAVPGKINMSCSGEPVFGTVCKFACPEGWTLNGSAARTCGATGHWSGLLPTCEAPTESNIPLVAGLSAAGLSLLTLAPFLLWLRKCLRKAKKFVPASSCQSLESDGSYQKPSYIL
Sequence of Tumor necrosis factor (Homo sapiens) (P01375 whole entry, looked up): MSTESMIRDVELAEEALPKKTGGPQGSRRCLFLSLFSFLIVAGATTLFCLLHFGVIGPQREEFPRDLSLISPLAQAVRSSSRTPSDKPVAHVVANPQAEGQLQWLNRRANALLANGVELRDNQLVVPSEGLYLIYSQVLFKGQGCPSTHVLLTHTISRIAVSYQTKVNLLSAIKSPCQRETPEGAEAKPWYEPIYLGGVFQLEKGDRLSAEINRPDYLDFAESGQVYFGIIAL

With `c1ccc(OCCOc2ccccc2)cc1`, the AC50 in [1] is 2.45 µM (active); with CD38, CD38 (gene 952), 1.49 µM (active). For the same compound, the result in assay [1], in assay [2], in [3], in assay [4], in assay [5] and in [6] was inactive. Further, the outcome was “inactive” in assay [7]; “inactive” in assay [8]; “inactive” in assay [9]; “inactive” in assay [10]; “inactive” in assay [11]; “inactive” with CD38, CD38 (gene 952). Further, the outcome is “inactive” with CD40, CD40 (gene 958) and “inactive” with CD69, CD69 (gene 969).

Turning to `CCCCOCCOCCO`, the result in assay [1], in [2], in [12], in assay [3], in assay [4] and in assay [5] was inactive. For the same compound, the outcome in assay [6] was “inactive”; in assay [7], “inactive”; in assay [8], “inactive”; in [10], “inactive”; in [11], “inactive”; with CD38, CD38 (gene 952), “inactive”. Also, the outcome with CD40, CD40 (gene 958) was “inactive”; with CD69, CD69 (gene 969), “inactive”.

With `c1ccc(Sc2ccccc2)cc1`, the AC50 in assay [1] is 30.8 µM (active); in assay [2] it was 27.8 µM (active); in assay [12], 32 µM (active); in assay [3], 32.8 µM (active); in [4], 32.7 µM (active); in assay [5], 33.1 µM (active). For the same compound, the AC50 was 33.1 µM (active) in assay [6]; 20 µM (active) in [7]; 32.2 µM (active) in assay [8]; 20 µM (active) in [10]; 35.6 µM (active) in [13]; 31.6 µM (active) in [14]. The AC50 with CD40, CD40 (gene 958) is 32.3 µM (active); with CD69, CD69 (gene 969) it was 29.7 µM (active). For the same compound, the outcome in assay [11] was “inactive”; in the assay with CD38, CD38 (gene 952) it was “inactive”.

Consider `C=C1CC/C=C(\C)CC[C@@H]2[C@@H]1CC2(C)C`, for which the AC50 in assay [1] was 29.6 µM (active); in [2], 10.8 µM (active); in assay [12], 20 µM (active); in assay [3] it was 4.87 µM (active); in [4] it was 20 µM (active); in assay [5] it was 34.5 µM (active). For the same compound, the concentration at half-maximal activity (AC50) is 21.2 µM (active) in [6]; 36.3 µM (active) in assay [8]; 5.05 µM (active) in assay [15]; 30.7 µM (active) in the assay with CD38, CD38 (gene 952); 31.7 µM (active) with CD40, CD40 (gene 958); 32.8 µM (active) with CD69, CD69 (gene 969). Besides, the outcome in assay [7], in assay [10] and in [11] was inactive.

Regarding `OCCN1CCOCC1`, the outcome in [1], in [2], in [12], in [3], in [4] and in [5] was inactive. For the same compound, the result in assay [6], in assay [7], in assay [8], in assay [10], in assay [11] and in assay [14] was inactive. Moreover, the outcome is “inactive” in the assay with CD38, CD38 (gene 952); “inactive” with CD40, CD40 (gene 958); “inactive” with CD69, CD69 (gene 969).

By AC50 is commonly meant the concentration giving half of the maximal activity seen.
